# Experimental data as given in the supplement of paper PMC6658780.
# Structures can show the parent of a compound that is named as a salt. ± gives the standard deviation of the averaged measurements.
# Tested on: Escherichia coli ATCC BAA-2469
# Assay: percent growth inhibition of drug alone vs DMSO control; higher = more growth inhibition
# Details: antibiotic (0.125x MIC): none (0.1% DMSO); 7 µM
# Method: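 Prestwick drugs tested at 20 uM and 7 uM with an antibiotic at 0.125x MIC (16 mg/L when MIC >128 mg/L) against E. coli ATCC BAA-2469 (NDM-1) in CAMHB, 384-well plates, duplicate runs. Percent growth inhibition was computed from OD600 (24 h minus 0 h) relative to DMSO wells. Drug + DMSO-only wells are also given. […]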
row,Structure (SMILES),percent growth inhibition of drug alone
1,Cc1nnc(NS(=O)(=O)c2ccc(N)cc2)s1 [Sulfamethizole],2.42 ± 3%
2,CCCCCCCCNC(C)C(O)c1ccc(SC(C)C)cc1 (configuration not stated) [Suloctidil],7.25 ± 11%
3,CCC[C@@H]1C[C@@H](C(=O)N[C@@H]([C@H]2O[C@H](SC)[C@H](O)[C@@H](O)[C@H]2O)[C@H](C)Cl)N(C)C1 [Clindamycin hydrochloride],12.8 ± 13%
4,CC[C@H]1OC(=O)[C@H](C)[C@@H](O[C@H]2C[C@@](C)(OC)[C@@H](O)[C@H](C)O2)[C@H](C)[C@@H](O[C@@H]2O[C@H](C)C[C@H](N(C)C)[C@H]2O)[C@](C)(O)C[C@@H](C)CN(C)[C@H](C)[C@@H](O)[C@]1(C)O [Azithromycin],22.2 ± 12%
5,N[C@@H]1CCCCN(c2c(F)cc3c(=O)c(C(=O)O)cn(C4CC4)c3c2Cl)C1 [Besifloxacin hydrochloride],3.86 ± 3.6%
6,CS(=O)(=O)c1ccc([C@@H](O)[C@@H](CF)NC(=O)C(Cl)Cl)cc1 [Florfenicol],21.5 ± 9.2%
7,Oc1c(Cl)cc(Cl)c(Cl)c1Cc1c(O)c(Cl)cc(Cl)c1Cl [Hexachlorophene],9.96 ± 8.8%
8,CC1=C(/C=C/C(C)=C/C=C/C(C)=C\C(=O)O)C(C)(C)CCC1 [Isotretinoin],1.08 ± 2.4%
9,CCOC(=O)c1ccc(N)cc1 [Benzocaine],-0.533 ± 1.7%
10,CCCCNc1c(C(=O)OCC)c(C)nc2c1cnn2CC [Tracazolate hydrochloride],3.29 ± 0.5%
11,O=C1CN(/N=C/c2ccc([N+](=O)[O-])o2)C(=O)N1 [Nitrofurantoin],5.87 ± 5.7%
12,C#C[C@]1(OC(C)=O)CC[C@H]2[C@@H]3CCC4=C[C@@H](OC(C)=O)CC[C@@H]4[C@H]3CC[C@@]21C [Ethynodiol diacetate],-1.57 ± 7.4%
13,O=C1NCCN1c1ncc([N+](=O)[O-])s1 [Niridazole],19.9 ± 7.6%

# Same assay, conditions: antibiotic (0.125x MIC): none (0.1% DMSO); 20 µM
row,Structure (SMILES),percent growth inhibition of drug alone
1,Cc1nnc(NS(=O)(=O)c2ccc(N)cc2)s1 [Sulfamethizole],-3.23 ± 2.1%
2,CCCCCCCCNC(C)C(O)c1ccc(SC(C)C)cc1 (configuration not stated) [Suloctidil],10.4 ± 16%
3,CCC[C@@H]1C[C@@H](C(=O)N[C@@H]([C@H]2O[C@H](SC)[C@H](O)[C@@H](O)[C@H]2O)[C@H](C)Cl)N(C)C1 [Clindamycin hydrochloride],35.5 ± 16%
4,Nc1ncn(C2OC(CO)C(O)C2O)c(=O)n1 (configuration not stated) [Azacytidine-5],111 ± 10%
5,CC1=C(/C=C/C(C)=C/C=C/C(C)=C\C(=O)O)C(C)(C)CCC1 [Isotretinoin],3.78 ± 1.7%
6,CCOC(=O)c1ccc(N)cc1 [Benzocaine],1.27 ± 1.7%
7,CCCCNc1c(C(=O)OCC)c(C)nc2c1cnn2CC [Tracazolate hydrochloride],-0.173 ± 5.2%
8,C#C[C@]1(OC(C)=O)CC[C@H]2[C@@H]3CCC4=C[C@@H](OC(C)=O)CC[C@@H]4[C@H]3CC[C@@]21C [Ethynodiol diacetate],-0.574 ± 3.8%
9,CN(C)c1ccc(O)c2c1C[C@H]1C[C@H]3[C@H](N(C)C)C(O)=C(C(N)=O)C(=O)[C@@]3(O)C(O)=C1C2=O [Minocycline hydrochloride],110 ± 14%
